Measured values as given in PubChem BioAssay.

Assay: mitochondrial membrane potential change in A549 cells, profiling panel, cell-based, JC-1 fluorescence, basal, 24 h, 100 nL (AID 1138);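 also: A549 lung adenocarcinoma cells under basal conditions with no added stimulus; test concentration not given here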
Settings: higher = more signal

Structure (SMILES)	z-score
CN1C(=O)C2C(C1=O)C1C=C(c3ccc(CO)cc3)C2C(c2cccs2)N1C (configuration not stated)	-0.0324
NCCCC[C@@H]1NC(=O)[C@H]2C[C@@H](C(=O)NCc3ccc(F)cc3)[C@@H](c3cccc(OCCO)c3)N2C1=O	-1.7
CC(C)(C)OC(=O)CC[C@]1(C(=O)N2CCOCC2)N=C(c2ccc(OCCCO)cc2)O[C@H]1c1ccccc1CN=[N+]=[N-]	-0.423
CC(C)[C@@H](C(=O)O)n1cc(-c2ccccc2)nn1	-0.138
NCCCC[C@@H]1NC(=O)[C@H]2C[C@@H](C(=O)NCc3ccc(F)cc3)[C@@H](c3ccc(O)cc3)N2C1=O	-0.724
O=C1OCCC=C[C@H]2OC34C=CCN(c5ccc(Cl)cc5)C(=O)[C@H]3N(CCO)C(=O)[C@@H]4C12 (some centres not stated)	-0.0109
O=C1O[C@@H](c2ccccc2)[C@@H](c2ccccc2)N2[C@@H](c3ccc(O)cc3)[C@]3(C(=O)Nc4ccc(C#CC5=CCCCC5)cc43)[C@@H](C(=O)N3CCCCCCC3)[C@H]12	1.26
